{"source": "PubChem BioAssay AID932", "about": "(The Scripps Research Institute Molecular Screening Center, 2007)", "note": "Hit rate of the full screen: of about 200,000 compounds, about 5,100 (2.5%) were called active. Shown is part of a subset that was picked to be rich in actives. Unmarked numbers belong to inactive results.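 How the source made its calls: active means activation above the screen-wide mean activation plus 3 SD (cut at about 130% in these data); inactive means the rest.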"}
{"assay": "STAT1 signaling activators, primary screen, cell-based, HTS, luciferase reporter (AID 932);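 further: raw ratio to IFN-gamma control signal so 100% means no change and 0% no light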", "settings": "NIH 3T3 STAT1-luciferase reporter, IFN-gamma, luminescence; at 5.5 µM; hits give high values; 100% = IFN-gamma alone, no compound"}
{"smiles": "COc1ccc(-c2nc(-c3ccccc3)no2)c(OC)c1", "activation (% of control)": "43.8%"}
{"smiles": "Cc1ccc(S(=O)(=O)Nc2nc(C)cc(N/N=C/c3ccc(O)cc3)n2)cc1", "activation (% of control)": "95.6%"}
{"smiles": "Cc1ccc(S(=O)(=O)N2CCOCC2)cc1C(=O)NC(=S)N(Cc1ccccc1)C(C)C", "activation (% of control)": "102%"}
{"smiles": "COc1ccc(C2CC(c3cccs3)Nc3nnnn32)cc1", "note": "(stereo not drawn)", "activation (% of control)": "87.6%"}
{"smiles": "Cc1oc2cc([N+](=O)[O-])c(O)c([N+](=O)[O-])c2c1C(=O)c1ccc(Br)cc1", "activation (% of control)": "94%"}
{"smiles": "O=C(NCCN1C(=O)S/C(=C\\c2cccnc2)C1=O)c1cccc(OC(F)F)c1", "activation (% of control)": "101%"}
{"smiles": "Cc1ccc(NC(=O)CNCc2ccccn2)cc1S(=O)(=O)N(C)C", "activation (% of control)": "97.7%"}
{"smiles": "Cc1ccc(NC(=O)c2cccs2)cc1S(=O)(=O)N(C)C", "activation (% of control)": "101%"}
{"smiles": "COc1cccc(C(=O)Nc2ccc(NC(=O)c3ccco3)cn2)c1", "activation (% of control)": "108%"}
{"smiles": "CC1(C)C(c2cccs2)=[N+]([O-])C2(CCCCC2=O)N1O", "note": "(stereo not drawn)", "activation (% of control)": "105%"}
{"smiles": "c1ccc(CSc2nnc(-c3ccco3)n2Cc2ccccc2)cc1", "activation (% of control)": "144% (active)"}
{"smiles": "Cn1c(CNC(=O)c2ccccc2F)nnc1SCc1ccc(F)cc1", "activation (% of control)": "103%"}
{"smiles": "O=C(/C=C/c1cccs1)NCc1cccnc1", "activation (% of control)": "101%"}
{"smiles": "COc1ccc2oc(=O)c(C(=O)N3CCCc4ccccc43)cc2c1", "activation (% of control)": "97.1%"}
{"smiles": "Cc1cccc(CSc2ccc(-c3cccs3)nn2)c1", "activation (% of control)": "130% (active)"}
{"smiles": "Nc1ccc(-c2nnc(-c3ccc(-c4ccccc4)cc3)o2)cc1", "activation (% of control)": "139% (active)"}
{"smiles": "CC(=O)Nc1ccc(S(=O)(=O)Nc2nc(-c3ccc(C(C)(C)C)cc3)cs2)cc1", "activation (% of control)": "99%"}
{"smiles": "Cc1ccc(C)c2[nH]c(=O)c(CCNC(=O)c3cccs3)cc12", "activation (% of control)": "102%"}
{"smiles": "NS(=O)(=O)c1ccc(Nc2nc(-c3ccccc3)cs2)cc1", "activation (% of control)": "131% (active)"}
{"smiles": "CCN(/N=C/c1ccccc1)c1cc(=O)n(C)c(=O)[nH]1", "activation (% of control)": "98.7%"}
{"smiles": "CCOC(=O)c1cc(NC(=O)c2cccnc2)cc(C(=O)OCC)c1", "activation (% of control)": "96.5%"}
{"smiles": "O=C(NCCSc1ccccc1)c1ccco1", "activation (% of control)": "134% (active)"}
{"smiles": "COc1ccc2nc(Nc3nc(-c4cc5ccccc5oc4=O)cs3)sc2c1", "activation (% of control)": "103%"}
{"smiles": "CC(C)(C)NC(=O)NC(=O)COC(=O)C1(C)CC1(Cl)Cl", "note": "(stereo not drawn)", "activation (% of control)": "104%"}
{"smiles": "Cn1cccc1/C=C1\\SC(=O)N(CC(=O)Nc2ccc(F)cc2)C1=O", "activation (% of control)": "100%"}
{"smiles": "CS(=O)(=O)c1sc2nc(-c3ccccc3)cc(-c3ccccc3)c2c1N", "activation (% of control)": "104%"}
{"smiles": "O=C(CCCc1ccccc1)NCc1ccccc1", "activation (% of control)": "108%"}
{"smiles": "COc1ccc(C2Nc3ccccc3C(=O)N2c2ccc(F)cc2)cc1Cn1nnc2ccccc21", "note": "(stereo not drawn)", "activation (% of control)": "103%"}
{"smiles": "O=C(NCCc1ccccc1)c1ccc(OCCOc2ccccc2)cc1", "activation (% of control)": "109%"}
{"smiles": "CC(N=Cc1nc(-c2ccccc2)oc1O)c1ccccc1", "note": "(stereo not drawn)", "activation (% of control)": "104%"}
{"smiles": "Cc1ccc(-c2cc(C(=O)N3CCc4ccccc4C3)no2)cc1", "activation (% of control)": "97.3%"}
{"smiles": "CCN(CC)S(=O)(=O)c1ccc(NC(=O)c2cccnc2Cl)c(NC(=O)c2cccnc2Cl)c1", "activation (% of control)": "88.7%"}
{"smiles": "COc1ccc(-n2nc(C(=O)NCC(=O)Nc3cccc(C)n3)c3ccccc3c2=O)cc1", "activation (% of control)": "99.9%"}
{"smiles": "Cc1ccc(-n2cc3ccc([N+](=O)[O-])cc3n2)cc1", "activation (% of control)": "123%"}
{"smiles": "CN(CCOc1ccc(Br)cc1)CC(=O)Nc1cccc(S(=O)(=O)NC2=NCCC2)c1", "activation (% of control)": "97.5%"}
{"smiles": "O=C(NC1CC1)c1cccc(Br)c1", "activation (% of control)": "98.5%"}
{"smiles": "Cc1ccc2nc(-c3ccc(NC(=O)CN(C)S(=O)(=O)c4ccccc4)cc3)sc2c1", "activation (% of control)": "102%"}
{"smiles": "O=C(OCC(=O)N1CCCC1)c1ccco1", "activation (% of control)": "104%"}
{"smiles": "CC(=O)Cn1ncc(N2CCOCC2)c(Br)c1=O", "activation (% of control)": "104%"}
{"smiles": "Clc1ccc(-c2ncc3ccccn23)c(Cl)c1", "activation (% of control)": "112%"}
{"smiles": "CN(C)N(C)C(=O)C(O)(c1ccccc1)c1ccccc1", "activation (% of control)": "93.5%"}
{"smiles": "Cc1cccc(OC(=O)c2sc3ncn(C)c(=O)c3c2C)c1", "activation (% of control)": "134% (active)"}
{"smiles": "Cc1nonc1NC(=O)CSc1nc2ccccc2cc1C#N", "activation (% of control)": "117%"}
{"smiles": "Cc1nc2cc(NC(=O)NCc3ccccc3)ccc2o1", "activation (% of control)": "111%"}
{"smiles": "N/C(=N\\OC(=O)N1c2ccccc2Sc2ccccc21)c1ccc(Br)cc1", "activation (% of control)": "92.7%"}
{"smiles": "CSc1nc2ccc(NC(=O)c3c(F)cccc3F)cc2s1", "activation (% of control)": "145% (active)"}
{"smiles": "Nc1ccc(-c2sc(N)nc2-c2ccccc2)cc1", "activation (% of control)": "94.5%"}
{"smiles": "Cc1ccc(NC(=S)N(CCN(C)C)Cc2cccs2)cc1C", "activation (% of control)": "97.2%"}
{"smiles": "COC(=O)N/N=C/c1ccc(/C=N/NC(=O)OC)cc1", "activation (% of control)": "103%"}
{"smiles": "O=C(C1CCN(C2CCN(Cc3ccc4cc(F)ccc4n3)CC2)CC1)N1CCCC1", "activation (% of control)": "98.4%"}
{"smiles": "COc1cccc(OC)c1C(=O)Nc1ccc(N2CCCCC2)cc1", "activation (% of control)": "103%"}
{"smiles": "COc1ccc(-n2ncc3c(N4CCCc5ccccc54)ncnc32)cc1", "activation (% of control)": "187% (active)"}
{"smiles": "CCn1cc(CN2CCCC(CNS(=O)(=O)Cc3ccccc3)C2)cn1", "note": "(stereo not drawn)", "activation (% of control)": "89.7%"}
{"smiles": "COc1ccc(-c2cc(C(=O)NC(Cc3c[nH]c4ccccc34)C(=O)O)c(C)o2)cc1OC", "note": "(stereo not drawn)", "activation (% of control)": "93.3%"}
{"smiles": "COC(=O)Nc1nc2ccc(Sc3ccccc3)cc2[nH]1", "activation (% of control)": "135% (active)"}
{"smiles": "COc1ccc2nc(NC(=O)c3ccc(Br)s3)sc2c1", "activation (% of control)": "158% (active)"}
{"smiles": "CCN1CC(CN(C)Cc2nc(-c3ccc(Cl)cc3)no2)CC1=O", "note": "(stereo not drawn)", "activation (% of control)": "96.3%"}
{"smiles": "COc1cccc(NC(=O)CN(C)C(C)C(=O)Nc2ccc(C#N)cc2)c1", "note": "(stereo not drawn)", "activation (% of control)": "90.8%"}
{"smiles": "O=C(Nc1ccc(Br)cn1)c1ccc([N+](=O)[O-])cc1Cl", "activation (% of control)": "142% (active)"}
{"smiles": "COc1ccc(/C=N/NC(=O)Nc2ccc3nsnc3c2)c(OC)c1", "activation (% of control)": "114%"}
{"smiles": "COc1cc(/C=N/O)ccc1OCc1ccc([N+](=O)[O-])cc1", "activation (% of control)": "206% (active)"}
{"smiles": "CN(C(=O)COc1ncnc2c1cnn2-c1ccccc1)C1CCCCC1", "activation (% of control)": "94.4%"}
{"smiles": "COc1ccc(C(=O)Nc2ccc(S(=O)(=O)NC(C)C)cc2)cc1", "activation (% of control)": "93.8%"}
